Compounds with a hit are over-represented: about 6% of the library has one in this group of screens.
Tau fluor cs = counter-screen for tau fibril formation inhibitors | tau K18 P301L Alexa594 fluorescence, heparin fibrillization | Potency, µM (highest dose often 57.7 µM) | 280,000 tested, 0.93% active; also: nearly all actives have a fitted effect of over 55% in size
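Human tau K18 P301L (15 uM unlabeled, 0.24 uM Alexa 594-labeled) in 100 mM sodium acetate pH 7 with 20 uM heparin, 6 hr at 37 C. ThT 30 uM added, 1 hr ambient; Alexa 594 FP and total fluorescence read at 555/632 nm.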
Sfp PPTase inh = inhibitors of Bacillus subtilis Sfp phosphopantetheinyl transferase | Q9F4F7 | Biochemical Sfp PPTase activity, qHTS | Potency, µM, hits mostly inhibitors | 310,000 tested, 3.5% active;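 also: the enzyme is Sfp with the accession as filed and its product quenches rhodamine fluorescence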
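Fluorescence-quenching assay: 15 nM Sfp-PPTase preincubated 15 min at room temperature with compound, then 5 uM rhodamine-CoA and 12.5 uM BHQ-2-labelled YbbR peptide added. Fluorescence (ex 525/em 598 nm) read at start and after 30 min; difference gives rate.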
PLK1 PBD inh = inhibitors of human PLK1 polo-box domain binding; P53350; Plk1 PBD binding of FITC phosphopeptide, fluorescence polarization; Potency, µM, most hits filed as inhibitors; 360,000 tested, 2.8% active; AID 720504; also: series mostly up to about 57 µM; nearly all actives have a fitted effect of over 65% in size
Target sequence (P53350 whole entry, looked up, the tested form may be a part): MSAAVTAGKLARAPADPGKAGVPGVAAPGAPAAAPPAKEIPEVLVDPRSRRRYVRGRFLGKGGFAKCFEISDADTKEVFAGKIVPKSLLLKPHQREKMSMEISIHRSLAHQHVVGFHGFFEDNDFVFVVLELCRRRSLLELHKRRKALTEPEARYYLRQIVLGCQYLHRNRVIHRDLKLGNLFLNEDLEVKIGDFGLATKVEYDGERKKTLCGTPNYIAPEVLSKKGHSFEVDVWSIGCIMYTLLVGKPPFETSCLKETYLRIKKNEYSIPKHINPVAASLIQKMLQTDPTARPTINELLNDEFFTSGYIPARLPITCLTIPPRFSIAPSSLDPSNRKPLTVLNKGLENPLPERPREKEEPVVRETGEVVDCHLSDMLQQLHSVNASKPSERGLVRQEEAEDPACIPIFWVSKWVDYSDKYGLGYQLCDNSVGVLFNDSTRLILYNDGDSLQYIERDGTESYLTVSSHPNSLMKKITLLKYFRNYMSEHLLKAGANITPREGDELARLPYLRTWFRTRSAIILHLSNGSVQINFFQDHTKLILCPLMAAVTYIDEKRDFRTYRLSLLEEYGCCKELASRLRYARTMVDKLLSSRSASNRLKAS
VDR inh = inhibitors of human vitamin D receptor; P11473; VDR-SRC2-3 peptide fluorescence polarization, 2 h; Potency, µM, actives largely listed as inhibitors; 400,000 tested, 0.93% active; AID 504847
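Reagent solutions, kept cold and dark, are dispensed first; compounds are then pinned in at 23 nl, plates briefly spun, and incubated 2 h at ambient temperature. Inhibition of VDR–SRC2-3 peptide binding is read by fluorescence polarization.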
Tau fibril FP = inhibitors of human tau fibril formation; K18 P301L tau heparin fibrillization, Alexa594 FP, 6 h; Potency, µM (doses to about 57.7 µM), hits mostly inhibitors; 280,000 tested, 0.39% active; AID 1468; also: nearly all actives have a fitted effect of over 55% in size
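FP of Alexa 594-tau after heparin (20 uM) induction. Substrate: human K18 P301L, 15 uM unlabeled, 0.24 uM labeled. Buffer 100 mM sodium acetate pH 7. 6 hr, 37 C.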
Tau ThT inhib = inhibitors of human tau fibril formation, thioflavin T binding; 270,000 tested, 2.1% active; Potency, µM (titrated, usually from 57.4 µM), usual class: inhibitors; recombinant tau K18 P301L (four-repeat tau fragment), heparin-induced fibrillization, ThT fluorescence; also: nearly all actives have a fitted effect of over 55% in size
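Heparin-induced fibrillization of the P301L-mutant K18 repeat-domain fragment of human tau was followed by ThT binding in quantitative high-throughput format.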
Numbers stand for hits; 0 = inactive; ? = inconclusive; - = not tested or not shown; ! = a repeat was not active; [ ] = another dose, or the depositor's remark. Calls follow the shape of the dose curve; as a rule, active = well fitted curve in the direction sought with a large enough effect; inconclusive = small, poorly fitted or top-dose-only effect, or another doubt; inactive = no such curve, though single readings can be large; an effect the other way counts as inactive or inconclusive.

SMILES	Tau fluor cs	Sfp PPTase inh	PLK1 PBD inh	VDR inh	Tau fibril FP	Tau ThT inhib
COC(=O)C1C=C2c3cccc4[nH]cc(c34)CC2N(C)C1 (stereo not drawn)	?	?	-	-	?	17.8µM
C=CCNC(=S)Nc1ccc(OC(=O)Nc2ccc(Cl)c(Cl)c2)cc1	?	0	9.47µM	0	15.8µM	?
Cc1cccc(NC(=O)Cn2cc(C(=O)C3CC3)c3ccccc32)c1C	-	?	0	0	-	-
CCC1/C=C/C=CCC(C)C(O)[C@@](C)(O)C(=O)C(C)C(O)C(C)C(=O)C(C)C(O)C(C)C=CC(=O)O[C@H]2C(C)C(CC1)O[C@]1(CCC(C)C(CC(C)O)O1)C2C (stereo partly drawn)	0	0	-	0	0	?
CCCC1COC(Cn2cncn2)(c2ccc(Cl)cc2Cl)O1 (stereo not drawn)	0	?	0	50µM!	0	0
COc1ccc(C(CNC(=O)Cc2ccc(Cl)c(Cl)c2)N(C)C)cc1 (stereo not drawn)	0	0	0	0	0	0
NC(N)=N/N=C/c1ccc(N(c2ccccc2)c2ccccc2)cc1	-	39.8µM	0	0	-	-
CCOC(=O)[C@]12Cc3c(cc(OC)c(OC)c3OC)[C@H]1N(C1CCCCC1)C(=O)c1ccccc12	-	-	9.47µM	-	-	-
COC(=O)C(O)(c1ccc(N(C)C)cc1)C(F)(F)F (stereo not drawn)	0	0	0	0	0	0
C=CC[N+]1(C)CCC23c4c5ccc(O)c4O[C@H]2C(=O)CC[C@@]3(O)C1C5 (stereo partly drawn)	0	56.2µM	-	0	0	0
Oc1c(Cl)cc(Cl)cc1CN1CCN(Cc2ccccc2)CC1	0	?	0	0	0	0
CC(C)c1ccc(C(c2c(O)c3ccccc3oc2=O)c2c(O)c3ccccc3oc2=O)cc1	-	-	21.2µM	-	-	-
N#Cc1cccc(NC(=O)N2CC3(CCN(C(=O)Oc4ccccc4)CC3)C2)c1	-	0	-	0	-	-
CN1/C(=C\C=Nc2ccccc2)C(C)(C)c2ccccc21	?	79µM	0	0	0	?
CC1=C2CC3C(CC=C4C[C@@H](O)CC[C@@]43C)[C@@H]2CC[C@]12O[C@@H]1C[C@H](C)CN[C@H]1[C@H]2C (stereo partly drawn)	0	0	-	0	0	0
COc1ccc2c(c[n+](C)c3c4cc5c(cc4ccc23)OCO5)c1OC	15.8µM[quencher]	50.1µM	-	28.2µM	?	12.6µM
COc1ccc(CC2C(=O)NC(=O)N(c3ccccc3)C2=O)c(OC)c1 (stereo not drawn)	0	89µM	0	0	0	?
Cc1ccc(/C=C2/C(=O)NC(=O)N(Cc3ccc(F)cc3)C2=O)o1	0	35.5µM	-	-	0	-
COc1ccccc1N1C(=O)NC(=O)/C(=C/c2ccc3c(c2)Cc2ccccc2-3)C1=O	0	50µM	5.3µM	?	0	?
CC(C)n1cnc2c(C(=O)N[C@H]3CN4CCC3CC4)cc(Cl)cc21	0	0	-	0	0	0
CCN(CC)C(=O)N[C@H]1C[C@@H]2c3cccc4[nH]cc(c34)C[C@H]2N(C)C1	0	0	0	0	0	0
C/C=C(/C)C(=O)OC1CC[C@]2(C)C3CCC4[C@]5(O)CC(O)[C@]6(O)C(CN7CC(C)CCC7[C@]6(C)O)[C@]5(O)C[C@@]42O[C@]13O (stereo partly drawn)	0	0	-	0	0	0
O=C(O)c1cn(Cc2ccccc2)nc1-c1ccccc1	0	0	0	0	0	0
CC[C@H]1C2CC3[C@@H]4N(C)c5ccccc5[C@]45C[C@@H](C2[C@H]5O)N3[C@@H]1O (stereo partly drawn)	0	0	-	-	0	0
N#C/C(=C\c1ccc(O)c(O)c1)C(=O)NCCCNC(=O)/C(C#N)=C/c1ccc(O)c(O)c1	?	-	-	?	0	10µM
SMILES	Tau fluor cs	Sfp PPTase inh	PLK1 PBD inh	VDR inh	Tau fibril FP	Tau ThT inhib
CN(N=O)c1cc(O)ccc1O	?	-	-	45µM	?	11µM
O=[N+]([O-])O[C@H]1CO[C@H]2[C@@H]1OC[C@H]2O	?	0	-	0	0	0
NC(=O)CF	-	0	-	0	-	-
COc1ccc(NC(=O)N2CC[C@@]3(CCCN(C(=O)Oc4ccccc4)C3)C2)cc1	-	0	-	0	-	-
CCOC(=O)[C@]12Cc3cc(Cl)ccc3[C@H]1N(C1CCCCC1)C(=O)c1cc(OC)ccc12	-	-	2.12µM	-	-	-
O=C(COc1ccccc1)N1CCN(CCN2C(=O)c3cccc4cccc(c34)C2=O)CC1	0	0	17µM	0	0	0
CC(=O)O[C@@H]1CN2CCC1CC2	0	0	-	0	0	0
O=C1NC(=O)N(c2ccccc2)C(=O)/C1=C/c1ccc2c(c1)Cc1ccccc1-2	0	50µM	-	-	?	?
CC(C)CCNC(=O)c1c(N)n(Cc2ccc3c(c2)OCO3)c2nc3ccccc3nc12	?	0	0	89.1µM	?	?
COc1ccc(CN2C(=O)NC(=O)/C(=C\c3cccc(OC)c3OC)C2=O)cc1	0	79.4µM	29.9µM	?	0	?
Cc1[nH]cnc1CCN	0	0	-	-	0	0
Cc1ccc2c(c1)C1(CCN(CCc3nc(-c4ccccc4)oc3C)CC1)OC(=O)N2	-	0	-	0	-	-
CN1CCc2cc(O)cc3c2C1Cc1ccc(O)c(O)c1-3 (stereo not drawn)	18µM[quencher]	40µM	-	0	40µM	16µM
Cc1cc(N2CCOCC2)ccc1/C=C1\C(=O)NC(=O)N(c2ccccc2)C1=O	0	35µM	12µM	?	?	?
C=CCn1c(CSc2ccccc2[N+](=O)[O-])n[nH]c1=S	-	?	12µM	?	-	-
O=c1[nH]c(=O)n(-c2ccc(Cl)cc2)c(O)c1C=Nc1ccc(S(=O)(=O)Nc2nccs2)cc1	0	0	0	0	0	0
COc1ccc(/C=N\N=C(N)N)cc1	0	0	0	0	0	0
CCOP(=S)(OCC)Oc1cc(C)nc(N(CC)CC)n1	-	0	-	?	-	-
CN1C[C@H](CO)C=C2c3cccc4[nH]cc(c34)C[C@@H]21	-	0	-	0	-	-
O=C1NC(=O)C(Sc2ccccc2[N+](=O)[O-])C(=O)N1	-	20µM	3µM	40µM	-	-
CN1C(=O)/C(=C\c2ccc(N3CCCCCC3)cc2)C(=O)NC1=S	0	?	2.1µM	?	0	?
CCOC(=O)[C@]12Cc3cc(N(C)C)ccc3[C@H]1N(Cc1ccccc1)C(=O)c1ccccc12	-	-	0	0	-	-
CN1CCCC2(CCN(C(=O)Oc3ccccc3)CC2)C1	-	0	-	0	-	-
O=C(COc1ccccc1F)N1CCN(CCN2C(=O)c3cccc4cccc(c34)C2=O)CC1	0	0	0	0	0	0
Nc1c(C(=O)NC2CCCC2)c2nc3ccccc3nc2n1CC1CCCO1 (stereo not drawn)	0	0	0	?	0	0
CN(C(=O)Cc1ccc(Cl)c(Cl)c1)[C@H](CN1CCCC1)c1cccc(N=C=S)c1	?	50µM	-	0	?	0
CCCCCCCCCC(=O)O[C@H]1CC[C@H]2[C@@H]3CCC4=CC(=O)CC[C@@H]4[C@H]3CC[C@]12C	0	0	-	0	?	?
O=C(CN1CCOCC1)c1ccc2cc[nH]c2c1	0	50µM	0	0	0	?
O=[N+]([O-])c1ccccc1Cl	-	-	0	-	-	-
Nn1c(COc2ccc(Cl)cc2)n[nH]c1=S	0	35µM	?	0	0	0
